Experimental data reported in PubChem BioAssay (Tox21).
Records with an inconclusive call do not appear. Calls of active or inactive are those of the source. Unless noted, calls come from the whole dose curve; as a rule, active = well fitted curve in the direction sought with a large enough effect in the repeat runs; inconclusive = weak or mixed curves; inactive = no such curve, though single readings can be large; an effect the other way counts as inactive or inconclusive.

Legend:
[1] = qHTS assay to identify small molecule agonists of the hypoxia (HIF-1) signaling pathway - cell viability counter screen (AID 1224844; calls by dose curve; note: nearly all actives have a fitted effect of over 50% in size)
In short: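 ME-180 HRE-bla cells, 2,000/well, 0.5% dialyzed FBS; 5 hr settle, 17 hr compound at 37C/5% CO2; CCF4-AM reporter read first, then CellTiter-Glo luminescence after 30 min RT.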

[2] = qHTS assay to identify small molecule agonists of H2AX (AID 1224845; active = well fitted activation curve with a large enough effect in the signal ratio in the repeat runs, not every such curve was filed as active; the % refers to the signal ratio)
In short: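 Wild-type CHO-K1 cells, plated overnight, exposed 3hr at 37C to 15 concentrations (0.76% DMSO final). Lysed, then HTRF anti-pH2AX (S139) cryptate and anti-H2AX-d2 antibodies, 24 hr room temperature; 665/620 nm emission read.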

[3] = qHTS assay to identify small molecule agonists of H2AX - cell viability counter screen (AID 1224847; calls by dose curve; note: top concentration of the series differs between compounds; nearly all actives have a fitted effect of over 30% in size)
In short: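 CHO-K1 cells plated overnight at 37C, then exposed 3 h at 37C to compounds at 15 concentrations (0.76% DMSO final). Viability by CellTiter-Glo luminescence after 30 min at room temperature.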

[4] = qHTS RealTime-Glo MT Cell Viability Assay in HepG2 cells - 24 hour (AID 1224867); note: nearly all actives have a fitted effect of over 50% in size
In short: (§1)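 Viability was tracked continuously by NanoLuc luminescence from prosubstrate reduced by living HepG2 cells, at successive time points over 40 h of compound exposure. Cells with reagent were preincubated 5 h at 37 °C before compound addition.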

[5] = A CellTox Green Cytotoxicity Assay to monitor cytotoxicity in HEK293 cells - 0 hour (AID 1224869); note: nearly all actives have a fitted effect of over 50% in size
In short: (§2)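 Nonlytic real-time cytotoxicity: HEK293 + CellTox Green reagent plated, 5 h preincubation, pintool compound addition (23 nL in DMSO), 37 C for 40 h, fluorescence measured at successive time points.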

[6] = qHTS RealTime-Glo MT Cell Viability Assay in HepG2 cells - 40 hour (AID 1224870); note: nearly all actives have a fitted effect of over 50% in size
In short: (§3)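 HepG2 cells (600/well) mixed with RealTime-Glo MT reagent, settled 5 h at 37 C/5% CO2 before compound addition. Nonlytic NanoLuc luminescence from viable-cell prosubstrate reduction read repeatedly during 40 h treatment at 37 C.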

[7] = A CellTox Green Cytotoxicity Assay to monitor cytotoxicity in HEK293 cells - 40 hour (AID 1224871); note: nearly all actives have a fitted effect of over 45% in size
In short: as §2

[8] = qHTS RealTime-Glo MT Cell Viability Assay in HEK293 cells - 16 hour (AID 1224872)
In short: (§4)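 Viability tracked continuously by luminescence as live cells reduce a prosubstrate for NanoLuc; HEK293 cells preincubated 5 h, compound-treated at 37 C, and read at 0, 8, 16, 24, 32 and 40 h.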

[9] = qHTS RealTime-Glo MT Cell Viability Assay in HepG2 cells - 8 hour (AID 1224873); note: nearly all actives have a fitted effect of over 55% in size
In short: as §3

[10] = A CellTox Green Cytotoxicity Assay to monitor cytotoxicity in HEK293 cells - 24 hour (AID 1224875); note: series mostly up to about 77 µM; nearly all actives have a fitted effect of over 45% in size
In short: as §2

[11] = A CellTox Green Cytotoxicity Assay to monitor cytotoxicity in HepG2 cells - 16 hour (AID 1224876); note: nearly all actives have a fitted effect of over 45% in size
In short: (§5)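 Read-out is fluorescence of a cyanine dye excluded from live cells that stains DNA of dead HepG2 cells, with signal proportional to cytotoxicity. Plates were read at 0, 8, 16, 24, 32 and 40 h after compound addition.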

[12] = qHTS RealTime-Glo MT Cell Viability Assay in HepG2 cells - 32 hour (AID 1224877); note: nearly all actives have a fitted effect of over 55% in size
In short: as §1

[13] = A CellTox Green Cytotoxicity Assay to monitor cytotoxicity in HepG2 cells - 24 hour (AID 1224878); note: nearly all actives have a fitted effect of over 45% in size
In short: as §5

[14] = A CellTox Green Cytotoxicity Assay to monitor cytotoxicity in HepG2 cells - 40 hour (AID 1224879); note: nearly all actives have a fitted effect of over 40% in size
In short: as §5

[15] = qHTS RealTime-Glo MT Cell Viability Assay in HEK293 cells - 0 hour (AID 1224880)
In short: (§6)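 Cells were seeded together with NanoLuc luciferase and a prosubstrate that viable cells reduce to a luciferase substrate. After a 5 h incubation at 37 C/5% CO2, compounds were added and luminescence was measured repeatedly during 40 h of treatment.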

[16] = qHTS RealTime-Glo MT Cell Viability Assay in HEK293 cells - 32 hour (AID 1224868)
In short: as §4

[17] = qHTS RealTime-Glo MT Cell Viability Assay in HEK293 cells - 40 hour (AID 1224874); conditions: RealTime-Glo luminescence; max response: hits give low values; note: nearly all actives have a fitted effect of over 50% in size
In short: as §6
% is set by controls: 0 for no effect and ±100 for the full control effect.

O=C(O)c1cn(C2CC2)c2cc(N3CCNCC3)c(F)cc2c1=O
inactive: Potency [1] | Potency [2] | outcome [3] | outcome [4] | outcome [5] | Potency [6] | Potency [7] | Potency [8] | outcome [9] | outcome [10] | outcome [11] | Potency [12] | outcome [13] | Potency [14] | Potency [15]

CC1OC1C1CCC2(C)OC2C1 (stereo not given)
inactive: Potency [1] | Potency [2] | outcome [3] | outcome [4] | Potency [16] | Potency [6] | Potency [7] | Potency [8] | outcome [9] | max response [17] 1.23% | outcome [10] | Potency [12] | Potency [15]

CCN1CCOCC1
inactive: Potency [1] | Potency [2] | outcome [3] | outcome [4] | Potency [16] | outcome [5] | Potency [7] | outcome [9] | max response [17] -0.712% | outcome [10] | outcome [11] | Potency [12] | outcome [13] | Potency [14] | Potency [15]

CC[N+](C)(CC)CCOC(=O)C1c2ccccc2Oc2ccccc21
inactive: Potency [1] | Potency [2] | outcome [3] | outcome [4] | outcome [5] | Potency [6] | Potency [7] | Potency [8] | outcome [9] | max response [17] 3.05% | outcome [10] | outcome [11] | Potency [12] | outcome [13] | Potency [14] | Potency [15]

Nc1ccccn1
inactive: Potency [1] | Potency [2] | outcome [3] | outcome [4] | outcome [5] | Potency [7] | outcome [9] | max response [17] -3.82% | outcome [10] | outcome [11] | Potency [12] | outcome [13] | Potency [14] | Potency [15]

CCCCCCCC1CCCC1=O (stereo not given)
inactive: Potency [1] | Potency [2] | outcome [3] | outcome [4] | Potency [16] | outcome [5] | Potency [6] | Potency [7] | outcome [9] | max response [17] 18.6% | outcome [10] | outcome [11] | Potency [12] | outcome [13] | Potency [14] | Potency [15]

O=[N+]([O-])c1cncn1CCN1CCOCC1
inactive: Potency [1] | Potency [2] | outcome [3] | outcome [4] | Potency [16] | outcome [5] | Potency [6] | Potency [7] | Potency [8] | outcome [9] | max response [17] -2.63% | outcome [10] | outcome [11] | Potency [12] | outcome [13] | Potency [15]

O=C(O)CCCC[P+](c1ccccc1)(c1ccccc1)c1ccccc1
inactive: Potency [1] | Potency [2] | outcome [3] | outcome [4] | Potency [16] | outcome [5] | Potency [6] | Potency [7] | Potency [8] | outcome [9] | max response [17] -10.4% | outcome [10] | Potency [12] | Potency [15]

CCCCN(CCC(=O)OCC)C(C)=O
inactive: Potency [1] | Potency [2] | outcome [3] | outcome [4] | Potency [16] | Potency [6] | Potency [7] | Potency [8] | outcome [9] | max response [17] 0.53% | outcome [10] | outcome [11] | Potency [12] | outcome [13] | Potency [14] | Potency [15]

CCCCS(=O)(=O)N[C@@H](Cc1ccc(OCCCCC2CCNCC2)cc1)C(=O)O
inactive: Potency [1] | Potency [2] | outcome [3] | outcome [4] | outcome [5] | Potency [6] | Potency [7] | Potency [8] | outcome [9] | max response [17] -0.348% | outcome [11] | Potency [12] | outcome [13] | Potency [14] | Potency [15]

c1coc(CNc2ncnc3nc[nH]c23)c1
inactive: Potency [1] | Potency [2] | outcome [3] | Potency [16] | outcome [5] | Potency [6] | Potency [7] | Potency [8] | outcome [9] | max response [17] -15.6% | outcome [10] | outcome [11] | Potency [12] | outcome [13] | Potency [14] | Potency [15]

NC(CCC(=O)O)C(=O)O (stereo not given)
inactive: Potency [1] | Potency [2] | outcome [3] | outcome [4] | Potency [16] | outcome [5] | Potency [6] | Potency [7] | outcome [9] | max response [17] 16.4% | outcome [10] | outcome [11] | Potency [12] | outcome [13] | Potency [14] | Potency [15]

CCN[C@@H]1C[C@H](N)[C@@H](OC2OC(CN)=CCC2N)[C@H](O)[C@H]1O[C@H]1OC[C@](C)(O)[C@H](NC)[C@H]1O (stereo not given in full)
inactive: activity change, negative = cytotoxicity [1] 3.33% [at 0.29 µM] | activation (H2AX phosphorylation) [2] -3.19% [at 0.582 µM] | activity change, negative = cytotoxicity [3] 4.57% [at 0.582 µM] | activity change, negative = cytotoxicity [4] 1.48% [at 0.29 µM] | activity change, negative = cytotoxic [6] 1.76% [at 0.29 µM] | cytotoxicity increase [7] 6.9% [at 0.29 µM] | activity change, negative = cytotoxicity [8] 1.34% [at 0.29 µM] | viability change, negative = cytotoxic [9] 0.243% [at 0.29 µM] | max response [17] 5.87% | activity change [10] 6.99% [at 0.29 µM] | cytotoxicity increase [11] -0.147% [at 0.29 µM] | activity change, negative = cytotoxic [12] 1.75% [at 0.29 µM] | cytotoxicity [13] -2.12% [at 0.29 µM] | cytotoxicity increase [14] -8.46% [at 0.29 µM] | activity change, negative = cytotoxicity [15] 1.44% [at 0.29 µM]

CC(C(=O)O)c1cccc(Oc2ccccc2)c1 (stereo not given)
inactive: Potency [1] | Potency [2] | outcome [3] | outcome [4] | Potency [16] | outcome [5] | Potency [6] | Potency [7] | Potency [8] | outcome [9] | max response [17] -2.21% | outcome [10] | outcome [11] | Potency [12] | outcome [13] | Potency [14] | Potency [15]

CC(C)C(=O)OC(=O)C(C)C
inactive: Potency [1] | Potency [2] | outcome [3] | outcome [4] | Potency [16] | Potency [6] | Potency [7] | Potency [8] | outcome [9] | max response [17] 3.07% | outcome [10] | outcome [11] | Potency [12] | outcome [13] | Potency [14] | Potency [15]
